Results published in PubChem BioAssay AID588458 (Sanford-Burnham Center for Chemical Genomics, 2011).
About 3,000 (0.83%) of roughly 360,000 compounds were called active. The entries come from a sample that favours actives as a whole. A number with no mark means an inactive call. Rule as the data show it: active = inhibition above about 50%; inactive = the rest.

biological target: DNA (cytosine-5)-methyltransferase 1 (Homo sapiens) (UniProt P26358); assay: human DNMT1 methyltransferase inhibitors, primary screen, biochemical, molecular beacon, fluorescence, HinP1I cleavage, uHTS (AID 588458); conditions: at 10 µM, hits give high values
Sequence (P26358 504-1616 limits assumed): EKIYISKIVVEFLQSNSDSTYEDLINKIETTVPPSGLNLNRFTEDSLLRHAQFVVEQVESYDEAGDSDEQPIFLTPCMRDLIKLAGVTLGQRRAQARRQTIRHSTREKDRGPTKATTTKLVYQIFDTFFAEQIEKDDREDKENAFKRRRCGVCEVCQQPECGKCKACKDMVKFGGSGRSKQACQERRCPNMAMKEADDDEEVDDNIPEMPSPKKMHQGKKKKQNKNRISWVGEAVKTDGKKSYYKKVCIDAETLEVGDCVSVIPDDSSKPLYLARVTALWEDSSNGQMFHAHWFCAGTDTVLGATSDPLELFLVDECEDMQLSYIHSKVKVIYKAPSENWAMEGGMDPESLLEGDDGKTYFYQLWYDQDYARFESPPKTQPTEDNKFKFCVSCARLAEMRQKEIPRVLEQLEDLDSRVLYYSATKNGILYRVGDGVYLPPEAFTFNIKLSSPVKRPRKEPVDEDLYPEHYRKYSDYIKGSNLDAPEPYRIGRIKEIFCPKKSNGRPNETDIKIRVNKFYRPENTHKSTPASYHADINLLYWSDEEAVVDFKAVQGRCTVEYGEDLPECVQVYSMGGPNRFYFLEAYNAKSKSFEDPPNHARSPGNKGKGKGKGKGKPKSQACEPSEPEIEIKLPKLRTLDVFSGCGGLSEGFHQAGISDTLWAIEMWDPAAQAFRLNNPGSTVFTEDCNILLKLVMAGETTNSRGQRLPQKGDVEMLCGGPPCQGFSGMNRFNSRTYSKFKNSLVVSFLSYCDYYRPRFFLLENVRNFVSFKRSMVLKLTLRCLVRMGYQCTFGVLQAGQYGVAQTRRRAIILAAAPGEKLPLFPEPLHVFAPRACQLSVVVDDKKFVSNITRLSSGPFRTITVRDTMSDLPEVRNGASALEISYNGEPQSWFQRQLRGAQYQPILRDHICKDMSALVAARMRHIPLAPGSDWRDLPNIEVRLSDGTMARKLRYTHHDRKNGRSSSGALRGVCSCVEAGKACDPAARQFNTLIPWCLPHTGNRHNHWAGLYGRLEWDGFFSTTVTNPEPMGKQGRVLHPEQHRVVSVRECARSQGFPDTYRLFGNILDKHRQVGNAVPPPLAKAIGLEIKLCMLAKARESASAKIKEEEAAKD

| Structure (SMILES) | inhibition (reported as % activation of signal) |
| --- | --- |
| COc1ccc(Cl)cc1NC(=O)CCS(=O)(=O)c1ccc(Br)cc1 | 94.1% (active) |
| Cc1cccc(C)c1NC(=O)C1(C)c2cccc[n+]2CC(=O)N1Cc1cccs1 (stereo not given) | -3.99% |
| O/N=C1\CC2(Cc3nonc31)OCCO2 | 77.1% (active) |
| COC(=O)/C=C\C(=O)Nc1cccc([N+](=O)[O-])c1 | 1.93% |
| COc1ccc(S(=O)(=O)N2CCCCC2c2cc(C(=O)NCc3ccc(F)cc3)no2)cc1 (stereo not given) | 6.18% |
| CC(C)CC(CCc1ccccc1)OS(N)(=O)=O (stereo not given) | 4.1% |
| CC(NC(=S)NC1CCCCC1)C(c1ccccc1)N1CCOCC1 (stereo not given) | 1.12% |
| O=C(O)C1CCC(CNS(=O)(=O)c2ccc(Br)cc2)CC1 (stereo not given) | 0.46% |
| O=c1cc(CN2CCCCCCC2)c2c(ccc3ccccc32)o1 | -0.34% |
| Cc1cc(NC(=O)CN2C(=O)NC(CC(C)C)C2=O)no1 (stereo not given) | 3.08% |
| COc1ccc(C(=O)/C=C/c2ccc(-c3ccccc3)cc2)cc1CSCC(=O)O | 56% (active) |
| O=S(=O)(Nc1n[nH]c(C(F)(F)F)n1)c1ccccc1 | -0.37% |
| CN1C(=O)c2cccc3c(N)ccc(c23)C1=O | 68.8% (active) |
| CC(=O)N1CCc2cc(Br)cc(S(=O)(=O)CCC(=O)Nc3c(C)n(C)n(-c4ccccc4)c3=O)c21 | 0.99% |
| CSc1ccc(CNC(=O)C2(C)CCCN2C)cc1 (stereo not given) | 9.6% |
| CC1C(c2ccccc2)=[N+]([O-])C2(CCCC2)N1O (stereo not given) | 1.84% |
| O=C(c1ccc(CS(=O)(=O)c2ccccc2)o1)N1CCN(c2ccccc2)CC1 | 84.6% (active) |
| CCCCN(C)CCNC(=O)CSCc1ccc(C)cc1 | 1.5% |
| CCCCN1CC(CO)Oc2cccc(F)c2S1(=O)=O (stereo not given) | 0.29% |
| CN(Cc1ccc2nsnc2c1)Cc1nc(Cc2cccc(F)c2)no1 | 14.7% |
| CCOC(=O)C(NC(=O)CC(C)C)(Nc1sc2c(c1C(N)=O)CCCC2)C(F)(F)F (stereo not given) | 85.2% (active) |
| COC(=O)C1=C(C)NC(=S)NC1c1ccc(OCC(=O)N2CC(C)OC(C)C2)c(OC)c1 (stereo not given) | -3.49% |
| ON=C1/C(=N\O)CC2(C/C1=N/O)OCCO2 | 12.4% |

| Structure (SMILES) | inhibition (reported as % activation of signal) |
| --- | --- |
| COc1cc(/C=N/N=C(\N)c2nonc2N)cc(OC)c1OC | -0.45% |
| CC(C)N(C(=O)CSc1nnc(NC2CC2)s1)c1ccccc1 | -1.85% |
| CC(C)(C)N(Cc1ccccc1)C(=O)c1ccncc1 | 82.6% (active) |
| COc1cccc(CC(=O)N2CCCC(CCC(=O)N3CCN(c4ccccn4)CC3)C2)c1 (stereo not given) | -0.42% |
| Cc1cc(C(=O)OCC(=O)NCc2ccco2)c(C)n1-c1ccccc1 | 55.9% (active) |
| Cc1cc(=O)oc(C)c1C(=O)NC1CC(C)(C)NC(C)(C)C1 | 4.08% |
| CC/C=C/C(=O)N1CC2(CC(c3cccc(NC(=O)CC)c3)=NO2)C[C@H]1C(N)=O (stereo not given in full) | 5.63% |
| COC(=O)c1ccc(C(=O)NC2CC(C)(C)Cc3c2cnn3-c2ccc(F)cc2)nc1 (stereo not given) | -1.04% |
| CCc1nnc(NS(=O)(=O)c2ccc(NC(=S)NC(=O)/C=C/c3cccs3)cc2)s1 | 9.17% |
| Cc1ccc(NC(=O)OCCNC(=O)c2ccncc2)cc1 | 0.6% |
| O=C(Nc1cccc(-c2nc3ccccc3[nH]2)c1)c1ccc(C(=O)Nc2cccc(-c3nc4ccccc4[nH]3)c2)cc1 | 56.8% (active) |
| O=C(c1cc(-c2ccco2)nc2ccccc12)N(Cc1nnc(-c2ccc(Cl)cc2)o1)C1CC1 | 13.4% |
| CC(=O)c1ccc(Nc2nc(C(N)c3ccccc3)cs2)cc1 (stereo not given) | 80.3% (active) |
| Cc1c(C(=O)NCc2ccc(C#N)cc2)sc(=O)n1Cc1ccc(C(=O)N(C)C)cc1 | 4.99% |
| Cc1ccc(-n2c(SCC(=O)N3CCC(C(=O)O)CC3)nc3ccccc3c2=O)cc1C | -1.54% |
| CC(C)CCNC(=O)c1ccc2c(Cl)c3c(nc2c1)CCC3 | -1.49% |
| Cc1ccc2c(CN3CCN(S(=O)(=O)c4ccccc4C(F)(F)F)CC3)cc(=O)oc2c1 | -2.32% |
| CN1CCN(C(=O)c2ccccc2NC(=O)COc2ccccc2Cl)CC1 | 0.74% |
| COCCNC(=O)CCCn1c(=O)c2ccccc2n(Cc2cccc([N+](=O)[O-])c2)c1=O | -1.32% |
| O=C(O)C(c1ccccc1)N1C(=O)/C(=C\c2ccc(-c3cccc(Cl)c3)o2)SC1=S (stereo not given) | 79.8% (active) |
| COC(=O)C(NC(C)=O)(Nc1nc2c(s1)CCCC2)C(F)(F)F (stereo not given) | 0.31% |
| O=C(COc1ccc(/C=N/NC(=O)c2ccc(O)cc2)cc1)Nc1ccc([N+](=O)[O-])cc1 | 54% (active) |
| COc1ccc2[nH]c(=O)c(-c3noc(-c4ccc(F)cc4)n3)cc2c1 | 95.2% (active) |

| Structure (SMILES) | inhibition (reported as % activation of signal) |
| --- | --- |
| CCc1nnc(NC(=O)c2cc(S(=O)(=O)N3CCN(CC)CC3)ccc2Cl)s1 | 1.36% |
| CCOc1ccccc1C1NC(=O)NC(C)=C1C(=O)OCc1ccco1 (stereo not given) | -2.52% |
| O=C(c1cccnc1)N(c1cc2sc(=O)oc2c2ccccc12)S(=O)(=O)c1ccccc1 | -12.2% |
| FC(F)(F)c1ccc(-c2cccc3c2C2CC3CCN2Cc2ccccc2)cc1 (stereo not given) | 5.02% |
| CN(C)CC(C)(C)CNC(=O)c1cc(Br)cc(Br)c1O | -5.18% |
| COc1ccc(C(=O)OCC(=O)Nc2cccc(C(C)=O)c2)cc1OC | 70.9% (active) |
| COc1ccc(C(=O)N2CCN(c3ccc(C(C)=O)cc3F)CC2)cc1S(=O)(=O)NC1CC1 | 3.83% |
| CCc1ccc(C(=O)C(C)OC(=O)CN2C(=O)NC3(CCCC3)C2=O)cc1 (stereo not given) | 3.64% |
| Cc1ccc(CN2CC(N3CCC(Cc4ccccc4)CC3)CS2(=O)=O)cc1 (stereo not given) | -0.65% |
| O=C(Nc1ccc(N2CCN(C(=O)C3CC3)CC2)cc1)c1cccs1 | -1.58% |
| Cc1[nH]c2ccccc2c1C(=O)COC(=O)c1c(-c2ccccc2)noc1C | -10.3% |
| O=C(CN1CCN(S(=O)(=O)c2cccc(Cl)c2)CC1)N1CCCCC1 | -1.19% |
| CCOc1cc(CNCCN(C)C)c(Cl)cc1OCC(=O)NCCc1ccccc1 | 2.37% |
| CC1(C)CC(=O)C(C2c3ccccc3S(=O)(=O)c3ccccc32)C(=O)C1 | 1.21% |
| CSc1nc(-c2ccco2)nn1C(=O)c1ccccc1Cl | 4.2% |
| COc1ccc(N2C(=O)CNC2=S)cc1 | 0.19% |
| CCCOc1ccc2c3c(c(=O)oc2c1OCCC)CCC3 | 5.15% |
| Cc1ccc2c(CC(=O)NCc3cccs3)coc2c1 | 7.02% |
| Cc1cccc(NC(=S)N(CCN(C)C)C(C)c2ccco2)c1 (stereo not given) | -0.09% |
| CC(C)c1ccc(Nc2nnc(SCC(=O)c3nnc(-c4ccccc4)o3)s2)cc1 | 79.2% (active) |
| CCOc1ccccc1NC(=S)C(=C([O-])c1ccc2c(c1)OCCO2)[n+]1ccc(CC)cc1 | -14.6% |
| CCOC(=O)C/C(C)=N\Nc1ccc([N+](=O)[O-])cc1[N+](=O)[O-] | 8.42% |
| C=Cc1ccc(C(=O)N2CCCC(CCC(=O)N3CCN(c4ccccn4)CC3)C2)cc1 (stereo not given) | 80.1% (active) |

| Structure (SMILES) | inhibition (reported as % activation of signal) |
| --- | --- |
| CC1CCN(CCCNC(=O)CN2C(=O)CSc3ccc(S(=O)(=O)N4CCCCC4)cc32)CC1 | 0.73% |
| O=C(Nc1ccc2ccccc2c1)Nc1ccc2snnc2c1 | -8.95% |
| C/C(=N\NC(=O)CCn1nc(C)cc1C)C(C)(C)C | -0.8% |
| NC(CSC1(c2ccccc2)c2ccccc2-c2ccccc21)C(=O)O (stereo not given) | 38.3% |
| COc1ccc2sc(-c3ccc(S(C)(=O)=O)cc3)c(C#Cc3cncn3C)c2c1 | -10.4% |
| CNc1ccc(SC#N)cc1 | -16.1% |
| COc1ccccc1OC(C)C(=O)Nc1ccc(S(=O)(=O)Nc2nccs2)cc1 (stereo not given) | 0.4% |
| CCOc1ccc2[nH]c(=S)sc2c1 | 0.55% |
| CCC(C)Cn1c(O)cc2nn(-c3nc4ccccc4s3)c(=O)c-2c1C (stereo not given) | 52.2% (active) |
| COc1ccc(C2=NOC3(CC(=O)N(c4ccc(Cl)cc4)C3=O)C2)c(OC)c1 (stereo not given) | -6.34% |
| C=CC[C@@H](CC(=O)N[C@H](CO)Cc1ccccc1)C(=O)N[C@@H](COC(=O)[C@@H](CC=C)Cc1ccc(F)cc1)Cc1c[nH]c2ccccc12 | 63.8% (active) |
| COC(=O)CN1C(=O)N/C(=C/c2ccc(OC)c(C)c2OC)C1=O | 0.3% |
| Cc1n[nH]c(=O)nc1N/N=C/c1cccs1 | 3.53% |
| CN=C1C=C/C(=N/N=c2\ccn(O)cc2C)C=C1C | -3.81% |
| NC(c1ccccc1)c1csc(NC(=O)Nc2cccc(C(F)(F)F)c2)n1 (stereo not given) | -22.9% |
| NC(=S)NN=Cc1ccc(OC(=O)COc2cc(Cl)c(Cl)cc2Cl)cn1 | -3.17% |
| CC(=O)N/C(=N/c1nc(C)cc(C)n1)Nc1ccc(F)cc1F | 0.05% |
| O=C(c1ccc(S(=O)(=O)NCc2ccco2)cc1)N1CCN(c2ccccc2)CC1 | 3.68% |
| Cc1cc([N+](=O)[O-])ccc1NS(=O)(=O)c1ccccc1 | 3.46% |
| Cc1cc(C)c(-c2csc(NC(=O)CCCc3nc4ccccc4c(=O)[nH]3)n2)c(C)c1 | -5% |
| COc1ccc(CC(=O)Nc2ccc(-c3nnc(-c4ccc(C)cc4)o3)cc2)cc1 | 58.3% (active) |
